Shown are actives, neighbours in structure and some others; about 5.5% of the full set was active somewhere.
RORg inh – ROR gamma (mouse) transcription inhibition. Potency, µM (series often up to 53.6 µM), for inactives: at the top dose activity change, negative = inhibition, most hits filed as inhibitors. P51450. 310,000 compounds, 5.4% hits. Drosophila S2 Gal4-RORgamma UAS-luciferase reporter, 20 h; note: % is set by controls: 0 for no effect and ±100 for the full control effect; nearly all actives have a fitted effect of over 60% in size
Target sequence (P51450 whole entry, looked up, the tested form may be a part): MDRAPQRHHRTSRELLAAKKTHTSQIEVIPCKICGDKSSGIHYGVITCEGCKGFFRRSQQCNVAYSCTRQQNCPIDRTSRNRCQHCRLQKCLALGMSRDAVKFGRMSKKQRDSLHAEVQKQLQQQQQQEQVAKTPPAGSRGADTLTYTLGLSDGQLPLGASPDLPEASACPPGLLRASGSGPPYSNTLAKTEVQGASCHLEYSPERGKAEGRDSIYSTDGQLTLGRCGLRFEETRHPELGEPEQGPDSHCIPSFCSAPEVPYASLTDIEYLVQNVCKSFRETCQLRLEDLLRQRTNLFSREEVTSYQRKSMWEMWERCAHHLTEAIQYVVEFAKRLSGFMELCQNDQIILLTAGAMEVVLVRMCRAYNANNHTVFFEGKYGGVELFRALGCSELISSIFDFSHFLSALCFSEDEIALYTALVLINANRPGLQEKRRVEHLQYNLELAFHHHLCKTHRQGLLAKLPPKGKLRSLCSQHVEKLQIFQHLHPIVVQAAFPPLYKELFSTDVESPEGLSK
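Luminescence from a UAS-regulated Photinus luciferase reporter in stably transfected Drosophila Schneider cells is measured; decreased signal marks ROR gamma inhibition. Fusion expression is induced by 700 uM copper sulfate for 20 hr.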
a7 integrin act – integrin-mediated muscular dystrophy alleviation activation. 350,000 compounds, 0.064% hits. Potency, µM (doses to about 38.3 µM), inactives show at the highest dose activation, actives largely listed as activators. alpha7betagal myoblasts, beta-gal FDG fluorescence, 48 h;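 note: 100% = response of the positive control SU9516; nearly all actives have a fitted effect of over 60% in size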
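Alpha7betagal+/- myoblasts (passage 13) were plated 16-24 hr, then exposed to compounds (1:260 dilution of DMSO stock) for 48 hours at 37C. After MPER lysis, β-galactosidase reporter activity was read as FDG fluorescence (ex 480/em 540) after 30 minutes.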
uPA generation – blocks generation of uPA at the cell surface. Potency, µM (titrated, usually from 38.3 µM), for the others: at the top dose activity change, negative = inhibition, usual class: inhibitors. 330,000 compounds, 0.31% hits. cell surface uPA generation assay, qHTS. AID 540303; active = well fitted inhibition curve with a large enough effect; inconclusive = small, poorly fitted or top-dose-only effect; inactive = no such curve, though single readings can be large or run the other way; tested in mouse RAW 264.7 cells; note: % is set by controls: 0 for no effect and ±100 for the full control effect; nearly all actives have a fitted effect of over 55% in size
Chronic BCR inh – chronic active BCR signaling inhibition. ABC-DLBCL IkBa-CBG/CBR reporter, luminescence ratio, 4 h. Potency, µM (series often up to 46.1 µM), for the others: top-dose activity change, negative = inhibition, hits mostly inhibitors. 340,000 compounds, 0.05% hits; active = well fitted inhibition curve with a large enough effect in the signal ratio, with a control signal flat, not every such curve was filed as active; inconclusive = small, poorly fitted or top-dose-only effect, or effect the other way, or a change in a side signal; the % refers to the signal ratio;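 note: plate controls were basal doxycycline-induced cells for no effect and cells given 10 µM MG132 for full effect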
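Concentration-response series (up to 46 uM) were applied to TMD8 dual-reporter cells for 4 h at 37C with doxycycline. Green/red ratio, after filter-overlap correction, defined %Activity; red signal alone was normalised to basal cells and zero luminescence.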
VP16 counter – Gal4-VP16 reporter inhibition counter-screen. Drosophila S2 Gal4-VP16 UAS-luciferase, luminescence, 20 h. Potency, µM (top dose mostly 53.6 µM), for inactives: at the highest dose activity, negative = inhibition, hits mostly inhibitors. 310,000 compounds, 3.5% hits. AID 2546;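 note: Gal4-VP16 expression switched on by copper sulfate through the metallothionein promoter; % is set by controls: 0 for no effect and ±100 for the full control effect; nearly all actives have a fitted effect of over 50% in size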
Mito fusion yeast – inhibitors of mitochondrial division or activators of mitochondrial fusion; S. cerevisiae fusion-defective mutant growth rescue, CellTiterGlo 48 h; Potency, µM (doses to about 46.1 µM), for inactives: at the top dose growth rescue (activation), most hits filed as activators; 320,000 compounds, 0.23% hits; AID 485298; note: % of control where 0% means no effect; nearly all actives have a fitted effect of over 45% in size
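Temperature-sensitive fusion-defective S. cerevisiae (e.g. fzo1-1, mgm1-5) were grown with compound in YPEG medium (3% ethanol, 3% glycerol) for 48 hours at 37C. Growth rescue was measured as viability by CellTiterGlo luminescence after 10 minutes at ambient.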
Active calls of the source: *; i = inactive; u = inconclusive; x = no result given; [ ] = dose if it differs, or a comment. Unless noted, calls come from the whole dose curve; as a rule, active = well fitted curve in the direction sought with a large enough effect; inconclusive = small, poorly fitted or top-dose-only effect, or another doubt; inactive = no such curve, though single readings can be large; an effect the other way counts as inactive or inconclusive. Potency is the fitted concentration of half-maximal effect.

SMILES | RORg inh | a7 integrin act | uPA generation | Chronic BCR inh | VP16 counter | Mito fusion yeast
COc1ccc([C@]23Cc4cc(C#N)ccc4C(O2)c2c(c4ccc(OC)cc4oc2=O)O3)cc1 | -6%[10 µM] | x | x | 4%[9.22 µM] | -8%[10 µM] | 3%[9.22 µM]
COc1ccc(NC(=O)N2CCC3(CC2)CCN(C(=O)c2csnn2)CC3)cc1 | 7% | x | x | x | 12% | x
CC(C)c1ccc(/C=C/C(=O)NC2=NCCS2)cc1 | 8.9µM* | x | x | 3% | u | -7%
CCCCNC(=S)Nc1cc([N+](=O)[O-])ccc1C | 11µM* | -41% | -2% | 6% | u | 0%
C/C(=N\NC(=O)c1ccc(CN2CCc3ccccc3C2)cc1)c1ccccc1O | 0.89µM* | -42% | -10% | u | 2.5µM* | -1%
C/C(=N/Nc1nc(-c2ccccc2)cc(-c2ccc(F)cc2)n1)c1cccc(N)c1 | 11µM* | 9% | -5% | u | 14µM* | u
COc1ccc(NC(=S)Nc2ccccc2SC)c(OC)c1 | 11µM* | u | x | 5% | u | 1%
C=CCC1CCC/C(=N\NS(=O)(=O)c2ccc(C)cc2)C1 (centres undefined) | -33% | 23% | -7% | -1% | 14% | -6%
C/C(=N\NC(=O)c1cc2ccccc2cc1O)c1ccc(C)o1 | 8.9µM* | 11% | 5% | 5% | u | -5%
CCOC(=O)[C@]1(C(NC(=O)OC)c2ccco2)CCCC1=O (some centres undefined) | -17%[10 µM] | x | x | x | 0%[10 µM] | x
COC(=O)C1=C[C@@H](C(=O)OC)[C@@H]2C3=C(C(=O)[C@@]2(CC(C)C)NC(=O)c2ccccc2)[C@H](C)n2c(=O)n(-c4ccccc4)c(=O)n2[C@@H]3C1 | -5% | x | x | x | 7% | x
CCOC(=O)O[C@]1(C(=O)COC(=O)CC)CC[C@@H]2[C@@H]3CCC4=CC(=O)C=C[C@@]4(C)[C@H]3[C@H](O)C[C@]21C | -19%[2.98 µM] | x | x | x | -11%[17 µM] | x
CC1CCCN(C(=O)c2ccc3c(=O)n(C4CCCC4)c(=S)[nH]c3c2)C1 (centres undefined) | 10% | u | -6% | u | -14%[10 µM] | -16%
O=C1NC(=O)N2CCSC2(Cc2ccccc2)N1 (centres undefined) | x | 3% | -2% | x | x | x
CC(C)(C)NC(=O)c1cc(C(C)(C)C)c(O)c(C(C)(C)C)c1 | -20% | 23% | 22% | -2% | u | -1%
CCOc1ccc2nc(N3CCN(C(=O)c4ccco4)CC3)sc2c1 | x | x | x | -13% | x | x
O=C(N/N=C/c1ccncc1)c1cccs1 | -2% | 0% | -9% | u | u | -1%
Cc1csc(NC(=S)NC(=O)c2ccccc2)n1 | 2µM* | 30% | -8% | u | 3.2µM* | -15%
COc1cc(/C=N/O)ccc1OCc1ccccc1Cl | 1µM* | -27% | -9% | u | 5µM* | 19%
CCOC(=O)c1ccc(Nc2cc(C)nc(-c3ccccc3)n2)cc1 | 31% | -11% | 5µM* | u | -7% | 14%
O=C(N/N=C/c1ccco1)c1ccccc1OCc1ccccc1Cl | -10% | -2% | -15% | u | -10% | u
CC(C)CCOc1ccc(/C=N/N2C(=O)CSC2=S)cc1 | 4.5µM* | -9% | 0% | 0% | u | -2%
Cc1c(C(=O)OCC(=O)Nc2ccc(S(N)(=O)=O)cc2)oc2c1ccc1ccccc12 | 35% | 8% | 2% | u | u | 3%
CCCNc1nc(C#N)nc(Nc2ccccc2)n1 | x | x | x | x | 9% | x
CC(=O)N1CCC2(CCN(Cc3ccccc3)CC2)CC1 | -9% | x | x | x | -1% | x
SMILES | RORg inh | a7 integrin act | uPA generation | Chronic BCR inh | VP16 counter | Mito fusion yeast
CC(=NC1CC1)c1c(-c2ccccc2)[nH]n(-c2nc3ccccc3s2)c1=O | 1.3µM* | -6% | x | u | u | 4%
CSCC[C@H](NC(=O)[C@H](Cc1ccc(OS(=O)(=O)O)cc1)NC(=O)[C@@H](N)CC(=O)O)C(=O)NCC(=O)N[C@@H](Cc1c[nH]c2ccccc12)C(=O)N[C@@H](CCSC)C(=O)N[C@@H](CC(=O)O)C(=O)N[C@@H](Cc1ccccc1)C(N)=O | 13% | x | x | x | 1% | x
N#CCC(=O)N/N=C\c1ccccc1OC/C=C/c1ccccc1 | 1% | -30% | u | u | -2% | -4%
Cc1cccc(C)c1NC(=S)N/N=C/c1ccc(OCCC(C)C)cc1 | 1.6µM* | -70% | 1% | u | 2.8µM* | -4%
CCNc1nc(NC(C)CC)nc(ON=C(C)C)n1 (centres undefined) | 14µM* | -19% | -4% | 3% | -20% | -8%
COc1ccc(S(=O)(=O)N2CCOC2CNC(=O)C(=O)NCc2ccccn2)cc1 (centres undefined) | x | 11% | 0% | x | x | x
COc1ccc(Nc2ncnc3c2c(-c2ccccc2)cn3-c2ccc(C)c(Cl)c2)cc1OC | x | x | x | -3% | x | x
COc1cc2c(cc1NC(=O)COC(=O)[C@@H](NC(=O)c1ccccc1)C(C)C)oc1ccccc12 | 8.9µM* | -13% | -1% | 19% | u | 16%
Cc1ccc(-c2ccnc(=S)[nH]2)cc1 | 2.8µM* | -29% | 14% | -11% | 3.5µM* | -1%
CC1Cc2ccccc2N1C(=S)NC(=O)c1cccc(Br)c1 (centres undefined) | 1.1µM* | -34% | -1% | u | 0.79µM* | u
CCc1cc(SC#N)ccc1N | u | i | -14% | -15% | u | 2%
COc1ccc(-c2cc(=O)c3c(O)cc(O)c(-c4cc(-c5cc(=O)c6c(O)cc(O)cc6o5)ccc4OC)c3o2)cc1 | 15% | x | x | x | -7% | x
Cc1cc(C)c(OCCCCCn2ccnc2)c(C)c1 | 11µM* | 1% | -5% | u | 14µM* | -10%
O=[N+]([O-])c1ccc(N2CCN(C(=S)Nc3ccc(F)cc3F)CC2)cc1 | 13µM* | 7% | -5% | 3% | u | 9%
CCOC(=O)c1ccccc1NC(=O)COC(=O)C(CC)Oc1ccccc1 (centres undefined) | x | 3% | x | x | x | x
CCOC(=O)N1CCC(c2cc(=O)n3[nH]c(-c4ccccc4)cc3n2)CC1 | 29% | -2% | 2% | u | -8% | -3%
O=C(NC(=S)Nc1cccc(CO)c1)c1ccc(-c2ccccc2)cc1 | 1.6µM* | -40% | -1% | u | 2.8µM* | -8%
O=C(O)CC(NC(=O)/C(=C/c1ccccc1)NC(=O)c1ccccc1)c1ccccc1 (centres undefined) | -17% | u | 3% | -10% | -8% | 0%

Screens as filed in PubChem.
